Most compounds without a hit are left out; they make up all but 3.5% or so of the library.
mHTT CaM bind – inhibitors of human mutant huntingtin-calmodulin interaction | P42858 | AlphaScreen His-mHTT/GST-CaM binding, luminescence | inhibition, % at 15 µM | 190,000 tested, 3.6% active | AID 1671202
Pf apPOL block – Pf-apPOL DNA polymerase inhibition. inhibition, % at 10 µM. 210,000 tested, 0.25% active. Recombinant Pf-apPOL, molecular beacon fluorescence, 1.5 h
Large screens that a line does not name were inactive; ! = not active in a repeat. No stated cut-off is given here; in the data, active means inhibition above about 50%; inactive means the rest.

CC(=O)Nc1ccc(NC(=O)c2nc(-c3ccc(C)cc3)n3c2CCCCC3)cn1	none
COc1ccc(-c2c3c(=O)n(C)c(=O)n(C)c3cn2Cc2ccc(Cl)cc2)cc1	mHTT CaM bind 76.0
O=C(NC1CC2CC1CN2C(=O)Nc1ccccc1C(F)(F)F)c1ccccc1 (stereo unspecified)	none
CCOc1ccc(NC(=O)C(C)Sc2nnc(C(c3ccccc3)c3ccccc3)n2C)cc1 (stereo unspecified)	Pf apPOL block 82.3
O=S(=O)(NC1CCCCCC1)c1ccc2nc(-c3ccccc3)[nH]c2c1	none
CCc1nn(-c2ccc(OC)cc2)c(CC)c1C(=O)N1CCOCC1	none
O=C(O)CCc1ccc2c(c1)OCO2	none (no result: mHTT CaM bind)
O=C(Nc1ccccc1F)c1cnc(-c2ccc(F)cc2)nc1-c1ccncc1	Pf apPOL block 86
O=c1c2cccc3c2c(nn1Cc1ccccc1Cl)-c1ccccc1-3	none
Cc1ccc(C2=NC(C)(C)NC(c3ccccc3O)C2)cc1 (stereo unspecified)	mHTT CaM bind 100.0
O=C(Nc1ccc(S(=O)(=O)N2CCCCC2c2cccnc2)cc1)c1ccccc1Cl (stereo unspecified)	none
Cc1ccccc1OCC(=O)N1N=C(c2cccc(Br)c2)CC1(O)C(F)(F)F (stereo unspecified)	mHTT CaM bind 99
Cc1ccc(C(=O)Nc2ccc3c(c2)Sc2ncccc2C(=O)N3C)c(C)c1	none
Cc1ncc2c(n1)CCN(C(=O)c1ccccc1Br)C2	none
CCCC(=O)N1CCCC(C)(C(=O)NCc2cccc(F)c2)C1 (stereo unspecified)	none
CSc1nc2ccccc2n1CC(=O)NC(c1ccccc1)c1ccccc1	mHTT CaM bind 57.0
N#CC1=C(N)SC(N)=C(C#N)C1c1ccc(Cl)cc1	none
Cc1ccc(OCC(O)CNC(C)C)cc1 (stereo unspecified)	none
COc1ccc2c(=O)c(Oc3cc(C)ccc3C)coc2c1	none
Cc1ccc(C)c(N2CCN(C(=O)CCCN3C(=O)CCn4nc(C)cc43)CC2)c1	none
O=C(Cn1c(-c2nnco2)cc2ccccc21)NCc1ccco1	mHTT CaM bind 69
O=C(CCS(=O)(=O)c1ccc(Cl)cc1)Nc1nnc(Cc2ccc3c(c2)OCO3)o1	none
CC(C)NCC(O)COc1ccc(C23CC4CC(CC(C4)C2)C3)cc1 (stereo unspecified)	mHTT CaM bind 100.3
CC(C)CC1C(=O)N(Cc2cn(CC3CCCCC3)nn2)CCS(=O)(=O)N1Cc1ccc(-c2cccc(CO)c2)cc1 (stereo unspecified)	none
CN(C)c1ccc(CC2C(=O)Nc3ccccc32)cc1 (stereo unspecified)	none (no result: mHTT CaM bind)
COc1ccccc1/C=C1/SC(N2CCCCC2)=NC1=O	none
O=[N+]([O-])c1ccc(Sc2nc3ccccc3o2)c([N+](=O)[O-])c1	none
NC(=O)c1oc2ccccc2c1NC(=O)C12CC3CC(CC(C3)C1)C2	mHTT CaM bind 100
COc1cccc(CCC(=O)N2CCC3(CC2)Nc2cccnc2NC3=NC(C)(C)C)c1	none
COc1ccc(CNC2CCCCCC2)c(OC)c1	none
Cc1cc(C)c2c(n1)sc1c(=O)n(N=Cc3cn(-c4ccccc4)nc3C)cnc12	none (no result: mHTT CaM bind)
CCC(=O)NC(c1ccc(Cl)cc1)c1cc(Cl)c2cccnc2c1O (stereo unspecified)	none
CC(C)CC(NC(=O)c1ccco1)C(=O)O (stereo unspecified)	Pf apPOL block 61.3
O=C(c1ccc(OCC2CCN(C(=O)c3cccnc3)CC2)cc1)N1CCOCC1	none
CN(Cc1ccccc1)Cc1ccc(O)cc1	none
O=C(Nc1ccccc1Cl)c1cnc(-c2ccccc2)nc1-c1ccncc1	none
COc1ccc(NC(=O)N2CCc3cn(CC(C)C)c4cccc(c34)C2)cc1	none
COc1ccc(CCNC(C)=O)cc1	none
CCOc1ccccc1C1CC(c2ccc(I)cc2)Nc2ncnn21 (stereo unspecified)	mHTT CaM bind 54.0
Cc1oc(C2CCN(C(=O)c3cc4ccccc4[nH]3)CC2)nc1C(=O)N1CCCC1	mHTT CaM bind 82.7
Cc1ccc(-c2csc(NC(=O)C3CC=CCC3C(=O)O)n2)cc1 (stereo unspecified)	none
Cc1cc(OCC(=O)N2CCCCC2CCN2CCCC2)ccc1Cl (stereo unspecified)	none
CN1C(=O)CC(C(=O)O)SC1=Nc1ccc(Br)cc1 (stereo unspecified)	none
COc1ccccc1NC(=O)CSc1nc(-c2ccccc2)cn1-c1ccccc1OC	none
O=C(NCc1ccccc1)N1CC2CCCN2c2ccccc21 (stereo unspecified)	mHTT CaM bind 83
O=C(CCCOc1ccc(Cl)cc1)Nc1nccs1	Pf apPOL block 52
O=C(CSc1ccc(F)cc1)Nc1nnc(Cc2cccs2)o1	none
O=C1C(=Cc2ccc(Br)o2)C(=O)c2ccccc21	mHTT CaM bind 77.0
Cc1nnc(-c2ccccn2)[nH]c1=O	none (no result: mHTT CaM bind)
COc1cc(S(=O)(=O)n2cnc3cc(C)c(C)cc32)c(C)cc1C	none
CCSC1=NC(=O)/C(=C2\C=Cc3ccccc3N2CC)S1	none
Cc1cc(C(c2ccccc2)c2cc(C)c(N)c(C)c2)cc(C)c1N	mHTT CaM bind 80.4
CC(=O)c1cc2c(cc1NC(=O)CCC(=O)O)OCO2	none
CSc1cccc(NC(=O)C2CCCN(C(=O)c3ccc(Cl)cc3)C2)c1 (stereo unspecified)	none
CCc1cccc2c3c([nH]c12)CCC(NC(=O)C(C)CC)C3 (stereo unspecified)	none
Brc1ccc(Nc2nc(-c3cccnc3)nc3ccccc23)cc1	none
CC(=O)Oc1ccc2c(c1)OC(=Cc1ccccc1Br)C2=O	none
CCOc1ccccc1NC(=O)c1ccc(COc2ccc(Cl)cc2)o1	none
Cc1[nH]n2ncnc2c(=O)c1Cl	none (no result: Pf apPOL block)
CSc1sc(C)cc1C1C(C#N)=C(N)N(c2ccccc2)C2=C1C(=O)CCC2 (stereo unspecified)	none
Cc1ccc(C)c(C2=NC3(CCN(C)CC3)NC(c3cc(Cl)ccc3O)C2)c1 (stereo unspecified)	mHTT CaM bind 98
CC(=O)Nc1cc(C(=O)NCc2ccccc2C)c2ccc(C)nc2c1	mHTT CaM bind 73.2
CC1=NN(c2nc(-c3ccccc3)cs2)C(=O)/C1=C/c1ccco1	mHTT CaM bind 76.0
CC(=O)Nc1ccc(NC(NC(=O)c2cccs2)C(=O)c2ccccc2)cc1 (stereo unspecified)	none
COCCNC(=O)C1CCN(Cc2cc3ccccc3n2Cc2cccc(F)c2)CC1	mHTT CaM bind 63
COc1ccc(NC(=O)c2ccccc2C)c(OC)c1	none
COc1ccccc1NC(=O)c1c(NCc2ccccn2)sc2c1CCCCC2	mHTT CaM bind 73
O=C(CN1C(=O)C(c2ccc(F)cc2)=NC12CCCCC2)Nc1ccc(F)c(Cl)c1	mHTT CaM bind 95
Cc1nn(C)cc1CN1CCCC(c2nncn2-c2ccccc2)C1 (stereo unspecified)	none
COc1cc(/C=C2\SC(=Nc3ccccc3)NC2=O)cc(OC)c1OC	none
Cc1ccccc1C1CCCN1C(=O)Nc1ccc(F)cc1F (stereo unspecified)	none
O=C(Cc1c([N+](=O)[O-])cc([N+](=O)[O-])cc1S(=O)Cc1ccccc1)Nc1ccccc1 (stereo unspecified)	mHTT CaM bind 84.0
COc1cccc(N=Cc2c[nH]c3ccccc23)c1	mHTT CaM bind 100
CC1C(=O)N(Cc2cn(CCC3OCCO3)nn2)CCS(=O)(=O)N1Cc1ccc(-c2cccc(CO)c2)cc1 (stereo unspecified)	none
COc1ccc(N2CCN(c3ncc4c(n3)CCN(Cc3ccccc3OC)C4)CC2)cc1	mHTT CaM bind 53
CC1CCN(CC2CCN(S(=O)(=O)c3cccc(C(F)(F)F)c3)CC2)CC1	none
COc1ccc(N2C(=O)C3CCCN3C2c2cccc(Br)c2)cc1Cl (stereo unspecified)	none
O=C(O)c1cc2c3c(c1)C1C=CCC1C(c1cccc([N+](=O)[O-])c1)N3CC1CC=CC21 (stereo unspecified)	mHTT CaM bind 70.0

Screening results: PubChem BioAssay, University of Kansas High Throughput Screening Laboratory
